Measurements: PubChem BioAssay
Records with an inconclusive call do not appear. Calls of active or inactive are those of the source. Unless noted, no stated cut-off is given here; in the data, active means response above about 15%; inactive means the rest.

What was measured:
[1] = rapamycin-like changes in RPL19A-GFP expression – cell-based, S. cerevisiae, multiplex flow cytometry, primary screen (AID 1862; in the data active means percent of DMSO control GFP below about 86%;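 further: lower values mimic rapamycin by blocking the RPL19A rise seen in DMSO cells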); conditions: S. cerevisiae RPL19A-GFP strain, flow cytometry fluorescence, 3 h; at 10 µM; stronger effect = lower value
[2] = TOR pathway GLN3 branch reporter MEP2-GFP changes – S. cerevisiae, multiplex flow cytometry, primary screen (AID 1867;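 active means GFP response, as percent of the DMSO control, above the screen-wide mean plus 3 SD, about 139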;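 further: median GFP channel fluorescence of barcode-gated MEP2-GFP cells measured by flow cytometry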); conditions: S. cerevisiae MEP2-GFP strain, 3 h, at 10 µM, stronger effect = higher value, 100% means same as DMSO wells
[3] = TOR pathway RTG branch CIT2 reporter changes – S. cerevisiae, GFP fusion, multiplex flow cytometry, primary screen (AID 1870;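 active means percent response above a set limit, the screen-wide mean plus 3 SD, cut at about 130% in these data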;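 further: barcoded CIT2-GFP strain pooled with four other GFP strains with rapamycin as positive control; median GFP fluorescence per well over plate mean of DMSO wells so 100% = DMSO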); conditions: S. cerevisiae CIT2-GFP expression, 3 h, at 10 µM, stronger effect = higher value
[4] = TOR pathway LAP4-GFP level changes – S. cerevisiae, multiplex flow cytometry, primary screen (AID 1873;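 active means GFP signal, as percent of the solvent control, above the screen mean plus 3 SD, about 149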); conditions: S. cerevisiae LAP4-GFP expression, 3 h, at 10 µM, stronger effect = higher value
[5] = yeast AGP1-GFP level changes, GLN3 branch – cell-based, multiplex flow cytometry, S. cerevisiae, primary screen (AID 1887;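 active means GFP signal above the screen-wide mean plus 3 SD, that is over about 124.5% of the solvent control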;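 further: AGP1-GFP fusion strain of S. cerevisiae within a five-strain barcoded multiplex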); conditions: 3 h, at 10 µM, stronger effect = higher value
[6] = reduced mouse 2C T cell binding to pMHC/ICAM-1 vesicles – MLPCN validation set, flow cytometry, LFA-1/ICAM-1 modulator project, pilot screen (AID 2523;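 active means response below a set limit, under 55% cells CD8-positive and vesicle-bound, and CD8 cells' 90th-percentile brightness under 279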;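 on vesicle binding response: mean PE anti-B7-1 fluorescence of CD8+ cells relative to row control; 100% = QL9-loaded vesicles with DMSO vehicle in the same plate row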); conditions: 2C mouse CD8+ T cells, at 7 µM, stronger effect = lower value; double positive events: measured here: CD8+/vesicle+ event percentage
[7] = biological target: Integrin beta-1 (Homo sapiens) + Integrin alpha-4 (Homo sapiens) (UniProt P13612+P05556); experiment: alpha4beta1 integrin LIBS antibody binding reduction – U937 cells, HUTS-21 mAb, flow cytometry, validation set, VLA-4 allosteric modulator project, pilot screen (AID 2674;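 active means inhibition above 50%, about 3 SD of the validation set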;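 further: antibody binding induced by the VLA-4 ligand LDV present at three times its Kd; 0% = LDV ligand with antibody and no compound and 100% = antibody without LDV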); conditions: HUTS-21 LIBS mAb binding, at 6.7 µM, stronger effect = higher value, binding induced by LDV ligand
Integrin beta-1 (Homo sapiens) + Integrin alpha-4 (Homo sapiens), sequence (P05556 whole entry, looked up): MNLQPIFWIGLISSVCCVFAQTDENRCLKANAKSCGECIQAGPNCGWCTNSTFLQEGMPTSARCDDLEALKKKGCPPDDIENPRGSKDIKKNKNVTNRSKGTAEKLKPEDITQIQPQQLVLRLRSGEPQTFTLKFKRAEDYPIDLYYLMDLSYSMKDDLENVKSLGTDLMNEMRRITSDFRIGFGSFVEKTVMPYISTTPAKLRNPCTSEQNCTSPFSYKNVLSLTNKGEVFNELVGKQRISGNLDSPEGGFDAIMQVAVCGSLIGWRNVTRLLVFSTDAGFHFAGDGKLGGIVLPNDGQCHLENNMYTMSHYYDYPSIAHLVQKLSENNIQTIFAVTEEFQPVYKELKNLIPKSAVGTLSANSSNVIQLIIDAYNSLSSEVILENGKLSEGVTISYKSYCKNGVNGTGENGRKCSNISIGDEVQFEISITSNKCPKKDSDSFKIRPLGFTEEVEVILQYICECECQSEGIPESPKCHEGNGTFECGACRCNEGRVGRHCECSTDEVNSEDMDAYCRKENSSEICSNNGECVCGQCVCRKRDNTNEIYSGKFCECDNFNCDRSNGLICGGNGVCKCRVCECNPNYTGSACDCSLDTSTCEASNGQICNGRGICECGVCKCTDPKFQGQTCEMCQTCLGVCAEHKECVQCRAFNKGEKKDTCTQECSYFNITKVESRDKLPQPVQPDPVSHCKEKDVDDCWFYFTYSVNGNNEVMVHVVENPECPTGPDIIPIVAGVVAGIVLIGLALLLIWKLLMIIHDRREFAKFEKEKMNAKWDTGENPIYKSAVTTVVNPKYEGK
Integrin beta-1 (Homo sapiens) + Integrin alpha-4 (Homo sapiens), sequence (P13612 whole entry, looked up): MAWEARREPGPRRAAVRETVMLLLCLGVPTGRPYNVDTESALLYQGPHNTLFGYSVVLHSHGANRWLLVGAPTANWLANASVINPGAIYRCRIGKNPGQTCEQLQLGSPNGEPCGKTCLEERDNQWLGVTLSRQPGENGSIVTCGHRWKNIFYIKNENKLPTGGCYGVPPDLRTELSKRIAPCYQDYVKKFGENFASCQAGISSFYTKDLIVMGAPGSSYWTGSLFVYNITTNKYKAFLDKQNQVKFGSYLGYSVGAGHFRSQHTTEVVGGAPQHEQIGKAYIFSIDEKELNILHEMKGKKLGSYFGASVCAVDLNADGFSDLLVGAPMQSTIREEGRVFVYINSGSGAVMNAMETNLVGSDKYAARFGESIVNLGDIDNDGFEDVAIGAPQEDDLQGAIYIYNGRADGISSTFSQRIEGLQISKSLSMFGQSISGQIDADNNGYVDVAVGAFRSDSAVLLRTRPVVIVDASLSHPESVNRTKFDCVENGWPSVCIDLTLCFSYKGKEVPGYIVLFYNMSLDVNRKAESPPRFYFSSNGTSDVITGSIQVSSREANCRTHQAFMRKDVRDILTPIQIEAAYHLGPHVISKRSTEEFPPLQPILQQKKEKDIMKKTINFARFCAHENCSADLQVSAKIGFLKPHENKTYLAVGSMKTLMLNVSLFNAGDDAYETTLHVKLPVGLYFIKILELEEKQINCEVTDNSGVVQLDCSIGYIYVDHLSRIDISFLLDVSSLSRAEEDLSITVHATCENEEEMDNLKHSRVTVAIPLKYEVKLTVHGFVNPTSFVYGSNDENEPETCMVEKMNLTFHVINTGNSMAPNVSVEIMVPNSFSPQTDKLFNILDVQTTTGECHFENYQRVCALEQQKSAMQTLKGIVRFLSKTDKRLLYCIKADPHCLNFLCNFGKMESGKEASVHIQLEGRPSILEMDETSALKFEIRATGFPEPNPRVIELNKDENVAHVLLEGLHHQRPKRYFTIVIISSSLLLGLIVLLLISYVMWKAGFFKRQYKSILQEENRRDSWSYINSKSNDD

[8] = calorie-restriction mimetic ROS inhibitors, yeast – validation compound set, pilot screen (AID 2706;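 active means superoxide response below 65% of plate, a cut near 3 SD across the whole screen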;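 further: yeast exposed to compound for one week at 30 degrees C before staining; 100% = mean of all compound wells on the same plate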); conditions: S. cerevisiae aging, superoxide DHE fluorescence; at 10 µM, stronger effect = lower value
[9] = biological target: Beta-adrenergic receptor kinase 1 (Homo sapiens) (UniProt P25098); experiment: GRK2 binders displacing RNA aptamer, biochemical, validation, human GRK2, bead flow cytometry (AID 488806;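 active means aptamer binding inhibition above 30%, about 3 SD of noise from non-fluorescent compounds; inactive means inhibition at or below 30%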); conditions: bead-bound GRK2, FAM-aptamer displacement, at 10 µM, stronger effect = higher value
Beta-adrenergic receptor kinase 1 (Homo sapiens), sequence (P25098 whole entry, looked up): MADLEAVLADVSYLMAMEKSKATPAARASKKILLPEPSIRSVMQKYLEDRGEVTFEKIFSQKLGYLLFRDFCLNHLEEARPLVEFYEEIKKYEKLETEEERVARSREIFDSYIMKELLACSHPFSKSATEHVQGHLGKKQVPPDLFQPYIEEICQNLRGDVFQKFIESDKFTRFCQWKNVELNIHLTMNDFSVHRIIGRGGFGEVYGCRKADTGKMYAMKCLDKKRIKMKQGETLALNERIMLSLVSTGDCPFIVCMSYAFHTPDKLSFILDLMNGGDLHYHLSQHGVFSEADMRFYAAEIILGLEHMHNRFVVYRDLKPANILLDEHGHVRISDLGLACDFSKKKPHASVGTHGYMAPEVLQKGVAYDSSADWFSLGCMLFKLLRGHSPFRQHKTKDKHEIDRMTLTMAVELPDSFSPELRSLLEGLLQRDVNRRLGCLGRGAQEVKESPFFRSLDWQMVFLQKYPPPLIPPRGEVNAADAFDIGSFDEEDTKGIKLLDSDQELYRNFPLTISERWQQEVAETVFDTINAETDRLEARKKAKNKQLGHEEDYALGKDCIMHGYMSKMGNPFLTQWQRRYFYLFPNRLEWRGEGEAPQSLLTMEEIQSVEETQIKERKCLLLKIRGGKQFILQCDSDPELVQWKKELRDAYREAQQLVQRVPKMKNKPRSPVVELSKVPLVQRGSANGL

[10] = biological target: Beta-2 adrenergic receptor (Homo sapiens) (UniProt P07550); experiment: agonist-induced loss of surface beta2AR – cell-based, FAP fluorogen, flow cytometry, validation set, pilot screen (AID 504459;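 active means percent response above 42, roughly 3 SD of non-fluorescent test compounds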;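 further: agonist-driven loss of surface beta2AR via internalization measured by FAP dye flow cytometry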); conditions: Am2.2-beta2AR cells, at 10 µM, stronger effect = higher value
Beta-2 adrenergic receptor (Homo sapiens), sequence (P07550 whole entry, looked up): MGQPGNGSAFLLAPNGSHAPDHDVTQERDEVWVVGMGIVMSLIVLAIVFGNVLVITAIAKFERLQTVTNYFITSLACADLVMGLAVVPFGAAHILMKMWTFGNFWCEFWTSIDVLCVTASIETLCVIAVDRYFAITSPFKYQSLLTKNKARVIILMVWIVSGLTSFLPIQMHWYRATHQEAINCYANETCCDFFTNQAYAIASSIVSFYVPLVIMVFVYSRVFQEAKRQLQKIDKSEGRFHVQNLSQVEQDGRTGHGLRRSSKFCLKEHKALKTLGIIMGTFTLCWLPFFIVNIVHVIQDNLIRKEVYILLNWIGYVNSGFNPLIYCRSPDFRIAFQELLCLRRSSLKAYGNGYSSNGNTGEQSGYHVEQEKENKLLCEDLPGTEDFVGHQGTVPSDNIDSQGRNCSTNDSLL

[11] = cytosolic pH regulators acting via V-ATPase – S. cerevisiae, pHLuorin, HTS validation (AID 504600); conditions: V-ATPase proton transport, at 10 µM, stronger effect = higher value;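 further: plate controls were DMSO for no effect and reference compound for full effect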
[12] = test system: anti-desmoglein-3 scFv antibody binding to human DSG3; experiment: blockers of pathogenic pemphigus antibody–desmoglein-3 binding – biochemical, validation compound set, bead-based, flow cytometry, pilot screen (AID 588368;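 active means binding below the plate cutoff, the plate median minus 3 SD, with a reading above zero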;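 further: signal is the median channel fluorescence of bead-bound GFP antibody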); conditions: Protein G beads, DSG3-Fc, scFv-GFP binding, at 10 µM, stronger effect = lower value
[13] = Nile Red efflux blockade in pump-expressing yeast – validation compound set, multiplex, phenotypic, pilot screen (AID 588506;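 active means efflux inhibition above 0.42, the validation set average plus 4 SD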;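 further: Nile Red retained in cells so higher fluorescence means more efflux inhibition; 0 = negative control wells and 1 = enniatin B 25 µM full block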); conditions: S. cerevisiae pump-expressing triplex, Nile Red efflux flow cytometry; at 10 µM; stronger effect = higher value; the pumps come from Candida albicans
[14] = biological target: ATP-binding cassette sub-family B member 6 (Homo sapiens) (UniProt Q9NP58); experiment: blockers of ABCB6-driven porphyrin uptake – K562-ABCB6 cells, flow cytometry, validation set, pilot screen (AID 588550;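 active means inhibition above the screen-wide mean plus 3 SD, about 51%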;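 further: 0% = DMSO wells and 100% = benzethonium chloride 70 µM positive control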); conditions: K562-ABCB6 porphyrin accumulation, 1 h, at 10 µM, stronger effect = higher value
ATP-binding cassette sub-family B member 6 (Homo sapiens), sequence (Q9NP58 whole entry, looked up): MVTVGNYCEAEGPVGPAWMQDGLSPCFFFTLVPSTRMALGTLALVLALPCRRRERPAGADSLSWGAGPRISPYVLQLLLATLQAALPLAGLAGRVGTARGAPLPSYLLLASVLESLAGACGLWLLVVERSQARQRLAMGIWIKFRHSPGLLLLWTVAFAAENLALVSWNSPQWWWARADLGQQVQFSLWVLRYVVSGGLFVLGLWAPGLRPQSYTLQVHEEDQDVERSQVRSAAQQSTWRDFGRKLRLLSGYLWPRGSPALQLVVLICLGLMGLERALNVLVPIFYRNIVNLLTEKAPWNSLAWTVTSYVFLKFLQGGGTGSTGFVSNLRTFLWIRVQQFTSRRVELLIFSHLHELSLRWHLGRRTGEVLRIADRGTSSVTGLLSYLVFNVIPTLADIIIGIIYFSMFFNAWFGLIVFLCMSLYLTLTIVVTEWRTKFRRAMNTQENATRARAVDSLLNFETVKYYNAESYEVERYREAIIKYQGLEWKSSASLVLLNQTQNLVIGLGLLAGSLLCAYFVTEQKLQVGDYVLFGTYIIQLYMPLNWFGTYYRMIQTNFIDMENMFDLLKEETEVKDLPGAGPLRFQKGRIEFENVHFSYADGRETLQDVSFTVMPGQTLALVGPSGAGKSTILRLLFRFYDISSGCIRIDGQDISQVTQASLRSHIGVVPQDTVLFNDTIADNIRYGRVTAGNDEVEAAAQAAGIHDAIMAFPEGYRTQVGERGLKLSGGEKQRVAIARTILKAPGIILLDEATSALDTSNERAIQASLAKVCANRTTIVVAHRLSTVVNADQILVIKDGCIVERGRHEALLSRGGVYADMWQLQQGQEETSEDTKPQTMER

[15] = AML differentiation inducers, ER-HoxA9 marrow cells – cell-based, GFP/MAC1 double positive, flow cytometry, validation set, primary screen (AID 588685;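 active means differentiation response of at least 50%, scaled between solvent and reference control, from cells with both markers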;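 further: compound exposure lasts four days before antibody staining and flow analysis; 0% = DMSO wells and 100% = 5 µM fulvestrant positive control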); conditions: stronger effect = higher value, normalized: vehicle 0, fulvestrant 100
[16] = biological target: AP-2 complex subunit beta (Homo sapiens) (UniProt P63010); experiment: beta-arrestin/AP2 interaction blockers – biochemical, validation set, GST-AP2 beads, flow cytometry, pilot screen (AID 504541;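 active means inhibition above 54%, about 3 SD of non-fluorescent compounds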;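 further: AP2 carries R879A mutation and is captured from E. coli lysate; bead-bound FITC arrestin peptide fluorescence measuring arrestin peptide binding to AP2; 0% = DMSO wells and 100% = excess unlabeled arrestin peptide control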); conditions: FITC arrestin peptide, at 10 µM, stronger effect = higher value, AP2 beta2 appendage fragment, R879A mutant
AP-2 complex subunit beta (Homo sapiens), sequence (P63010 whole entry, looked up, the tested form may be a part, one chain of several): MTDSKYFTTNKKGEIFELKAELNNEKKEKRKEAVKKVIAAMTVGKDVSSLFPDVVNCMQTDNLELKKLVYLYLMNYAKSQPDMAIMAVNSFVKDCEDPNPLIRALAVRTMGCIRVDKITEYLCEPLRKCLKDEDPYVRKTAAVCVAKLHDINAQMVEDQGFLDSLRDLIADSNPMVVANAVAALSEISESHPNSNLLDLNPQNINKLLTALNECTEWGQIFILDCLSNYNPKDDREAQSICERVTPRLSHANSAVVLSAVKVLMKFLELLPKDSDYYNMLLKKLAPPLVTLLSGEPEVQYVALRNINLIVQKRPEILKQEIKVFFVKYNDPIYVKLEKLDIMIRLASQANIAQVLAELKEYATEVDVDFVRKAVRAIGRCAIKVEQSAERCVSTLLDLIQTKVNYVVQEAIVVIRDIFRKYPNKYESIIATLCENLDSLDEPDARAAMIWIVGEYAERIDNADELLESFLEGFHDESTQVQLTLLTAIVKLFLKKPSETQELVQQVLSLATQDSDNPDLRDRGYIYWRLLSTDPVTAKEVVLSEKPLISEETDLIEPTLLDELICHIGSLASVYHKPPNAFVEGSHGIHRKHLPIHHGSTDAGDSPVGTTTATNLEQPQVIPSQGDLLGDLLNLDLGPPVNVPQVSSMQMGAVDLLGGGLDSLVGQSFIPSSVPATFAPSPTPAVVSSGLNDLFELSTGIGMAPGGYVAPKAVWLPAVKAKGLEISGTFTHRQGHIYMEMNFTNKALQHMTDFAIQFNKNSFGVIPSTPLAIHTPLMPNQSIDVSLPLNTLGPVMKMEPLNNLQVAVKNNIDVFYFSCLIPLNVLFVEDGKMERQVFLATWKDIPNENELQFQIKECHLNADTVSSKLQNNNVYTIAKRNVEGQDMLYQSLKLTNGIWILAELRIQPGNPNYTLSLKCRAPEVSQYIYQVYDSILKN

| Structure (SMILES) | percent of DMSO control GFP [1] | GFP response vs DMSO [2] | percent response of DMSO control [3] | GFP response vs DMSO [4] | GFP response, % of DMSO [5] | double positive events [6] [%] | vesicle binding response [6] | inhibition [7] | superoxide response (% of plate) [8] | aptamer binding inhibition [9] | response [10] | response [11] | binding (% of control) [12] | efflux inhibition (fraction of control) [13] | inhibition [14] | differentiation response [15] | inhibition [16] |
| --- | --- | --- | --- | --- | --- | --- | --- | --- | --- | --- | --- | --- | --- | --- | --- | --- | --- |
| CC(C)CN1CC(C(=O)O)CC1=O (centres undefined) | 96.1% (inactive) | 101% (inactive) | 96% (inactive) | 104% (inactive) | 102% (inactive) | 56 | 66.5% (inactive) | 1.12% (inactive) | 102% (inactive) | 0% (inactive) | -5.23% (inactive) | -1.05% (inactive) | 104% (inactive) | -0.57 (inactive) | 4% (inactive) | 5.73% (inactive) | – |
| Nc1nc2c(ncn2COC(CO)CO)c(=O)[nH]1 | 97.3% (inactive) | 106% (inactive) | 96.4% (inactive) | 125% (inactive) | 119% (inactive) | 60.3 | 212% (inactive) | -11.3% (inactive) | 106% (inactive) | -6% (inactive) | -20.9% (inactive) | -2.35% (inactive) | 98% (inactive) | – | 5% (inactive) | -10.9% (inactive) | -16.5% (inactive) |
| CC(C(=O)O)c1ccc(N2Cc3ccccc3C2=O)cc1 (centres undefined) | 98.4% (inactive) | 103% (inactive) | 93.9% (inactive) | 119% (inactive) | 90.4% (inactive) | 62.1 | 2350% (inactive) | -7.47% (inactive) | 112% (inactive) | -4% (inactive) | 3.47% (inactive) | 0.33% (inactive) | 107% (inactive) | -0.41 (inactive) | 1% (inactive) | -1.12% (inactive) | – |
| COc1cc(C2CC(=O)NC3=C2C(=O)CC(C)(C)C3)ccc1O (centres undefined) | 99.6% (inactive) | 99.9% (inactive) | 105% (inactive) | 100% (inactive) | 103% (inactive) | 61.3 | 141% (inactive) | 11.9% (inactive) | 98.7% (inactive) | 4% (inactive) | – | -2.29% (inactive) | 96.5% (inactive) | -0.09 (inactive) | 4% (inactive) | 0% (inactive) | 22.3% (inactive) |
| CN1CCCC(OC(=O)c2ccc3c(c2)OCCO3)C1 (centres undefined) | 101% (inactive) | 106% (inactive) | 108% (inactive) | 82.3% (inactive) | 96.3% (inactive) | 58.8 | 175% (inactive) | -8.64% (inactive) | 100% (inactive) | 0% (inactive) | – | -2.88% (inactive) | 96% (inactive) | 0.41 (inactive) | 8% (inactive) | 1.41% (inactive) | 2.71% (inactive) |
| C[C@@H]1C[C@H]2[C@@H]3CCC4=CC(=O)C=C[C@]4(C)[C@@]3(F)[C@@H](O)C[C@]2(C)[C@H]1C(=O)CO | 102% (inactive) | 97.9% (inactive) | 109% (inactive) | 81.3% (inactive) | 96.6% (inactive) | 54.1 | 226% (inactive) | -12.4% (inactive) | 107% (inactive) | -2% (inactive) | – | -6.95% (inactive) | 97.8% (inactive) | -0.12 (inactive) | 6% (inactive) | -11.5% (inactive) | -3.18% (inactive) |
| Cc1nc2sccn2c(=O)c1CCN1CCC(=C(c2ccc(F)cc2)c2ccc(F)cc2)CC1 | 101% (inactive) | 98.6% (inactive) | 105% (inactive) | 121% (inactive) | 121% (inactive) | 61.2 | 217% (inactive) | 2.29% (inactive) | 86.3% (inactive) | -2% (inactive) | – | -6.88% (inactive) | 109% (inactive) | 0.08 (inactive) | 2% (inactive) | -4% (inactive) | -0.42% (inactive) |
| CC1COc2c(N3CCN(C)CC3)c(F)cc3c(=O)c(C(=O)O)cn1c23 (centres undefined) | 92.2% (inactive) | 120% (inactive) | 103% (inactive) | 77.6% (inactive) | 90.8% (inactive) | 64.3 | 109% (inactive) | 11.3% (inactive) | 112% (inactive) | 2% (inactive) | -5.81% (inactive) | -5.31% (inactive) | 95.4% (inactive) | – | 7% (inactive) | -5.73% (inactive) | 2.93% (inactive) |
| Cc1ncc([N+](=O)[O-])n1CC(O)CCl (centres undefined) | 101% (inactive) | 103% (inactive) | 102% (inactive) | 104% (inactive) | 100% (inactive) | 59.5 | 193% (inactive) | 7.22% (inactive) | 101% (inactive) | 4% (inactive) | – | -1.86% (inactive) | 105% (inactive) | -0.09 (inactive) | 8% (inactive) | -0.2% (inactive) | 24.7% (inactive) |
